From PubChem BioAssay (NCATS) come the findings set out here.

Records with an inconclusive call do not appear. Values without a mark were called inactive. The source made the active and inactive calls. Unless noted, calls follow the shape of the dose curve; as a rule, active = well fitted curve in the direction sought with a large enough effect; inconclusive = small, poorly fitted or top-dose-only effect, or another doubt; inactive = no such curve, though single readings can be large; an effect the other way counts as inactive or inconclusive.

A short description of assay [1]: P-glycoprotein substrates identified in KB-8-5-11 adenocarcinoma cell line, qHTS therapeutic library screen (AID 1346987). Also: nearly all actives have a fitted effect of over 65% in size. Also: potency is read from the fitted curve at half-maximal effect. In outline:
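P-gp-mediated resistance screen: KB-8-5-11 cells treated 72 h with compounds in dose-response. CellTiter-Glo viability.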

The subject of assay [2] is Zika virus NS2B-NS3 protease (unlinked complex). Description: Primary screen GU Rhodamine qHTS for Zika virus inhibitors: Unlinked NS2B-NS3 protease assay (AID 1347159). Also: % is scaled to controls: 0 for no effect and ±100 for the full control effect; nearly all actives have a fitted effect of over 60% in size. A digest of the protocol:
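Noncovalent NS2B hydrophilic domain/NS3 protease complex (25 nM final) in 10 mM Tris-HCl pH 8.0, 0.01% Tween 20, preincubated 15 min with compounds (up to 114 microM), then 1.5 microM Rhodamine110 substrate. Fluorescence change over 15 min fitted to 4-parameter Hill.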
For orientation: qHTS replaces the single test concentration by a dilution series.

The nature of assay [3]: Primary qHTS for inhibitors of nuclear receptor binding SET domain protein 2 (NSD2) in an isogenic RCH-ACV NSD2 p.E1099K mutant (9B) (AID 1645876). Also: nearly all actives have a fitted effect of over 70% in size. Also: potency is read from the fitted curve at half-maximal effect.
The nature of assay [4]: Primary qHTS for inhibitors of nuclear receptor binding SET domain protein 2 (NSD2) in an RCH-ACV wild type WT cells (2C) (AID 1645877). Also: nearly all actives have a fitted effect of over 70% in size. Also: potency is read from the fitted curve at half-maximal effect.
Another assay concerns HEK293. Briefly: Cytotoxic Profiling of Annotated Libraries Using Quantitative High-Throughput Screening (AID 1296008). Also: nearly all actives have a fitted effect of over 60% in size. Also: potency is read from the fitted curve at half-maximal effect. As to max response: % is scaled to controls: 0 for no effect and ±100 for the full control effect. Conditions: Five cell lines viability, CellTiter-Glo ATP luminescence, 48-72 h; max response: active compounds read low. In outline: (§1)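 Cells exposed to compounds for 48 or 72 hr at 37 degrees Celsius. Viability read as ATP-coupled luminescence with CellTiter-Glo after 10 min at room temperature.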
A general note: Cellular ATP, detected with luciferase, serves as a proxy for viable cell number.

Another assay relates to KB-3-1. Described as above. Conditions: Five cell lines viability, CellTiter-Glo ATP luminescence, 48-72 h; max response: active compounds read low. A digest of the protocol: as §1
The subject of the next assay is HeLa. Description: Primary qHTS to identify gynecologic anti-cancer compounds using libraries of approved drugs and bioactive compounds (AID 1345084). Also: nearly all actives have a fitted effect of over 55% in size. Also: potency is read from the fitted curve at half-maximal effect. Particulars: Gynecologic cancer cell panel viability, ATPlite luminescence, 48 h; series mostly up to 57.5 µM. In outline: (§2)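 In this quantitative HTS, cell killing is estimated from loss of ATP-dependent luciferase light. Cells see five compound concentrations over a 48 h exposure.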

Assay [5] concerns CRL-7250. Briefly: Cytotoxic Profiling of Annotated Libraries Using Quantitative High-Throughput Screening (AID 1296008). Also: nearly all actives have a fitted effect of over 60% in size. Also: potency is read from the fitted curve at half-maximal effect. As to max response: % is scaled to controls: 0 for no effect and ±100 for the full control effect. Conditions: Five cell lines viability, CellTiter-Glo ATP luminescence, 48-72 h; max response: active compounds read low. A digest of the protocol:
as §1

Another assay concerns SKOV3. Description: Primary qHTS to identify gynecologic anti-cancer compounds using libraries of approved drugs and bioactive compounds (AID 1345084). Also: nearly all actives have a fitted effect of over 55% in size. Also: potency is read from the fitted curve at half-maximal effect. Particulars: Gynecologic cancer cell panel viability, ATPlite luminescence, 48 h; series mostly up to 57.5 µM. A digest of the protocol:
as §2

The subject of assay [6] is CRL-7250. Briefly: qHTS assay to identify novel small-molecules to repurpose for Merkel cell carcinoma treatment (AID 1296009). Also: nearly all actives have a fitted effect of over 60% in size. Conditions: MCC and control cell lines, CellTiter-Glo viability, 72 h; series mostly up to 92 µM. In outline: (§3)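 Cells were incubated with compound for 72 hr at 37 degree celsius before CellTiter-Glo addition. Luminescence was normalized with no-cell wells as full cytotoxicity and DMSO as baseline.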

Assay [7] is described as follows: P-glycoprotein substrates identified in KB-3-1 adenocarcinoma cell line, qHTS therapeutic library screen (AID 1346986). Also: nearly all actives have a fitted effect of over 60% in size. A digest of the protocol:
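Compounds were tested in dose-response against KB-3-1 and KB-8-5-11 cells at 37 degree C for 72 h, and viability was measured by luminescence. AC50 values came from curve fitting with class-based activity calls.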

The subject of a further assay is HACAT. Description: qHTS assay to identify novel small-molecules to repurpose for Merkel cell carcinoma treatment (AID 1296009). Also: nearly all actives have a fitted effect of over 60% in size. Conditions: MCC and control cell lines, CellTiter-Glo viability, 72 h; at 44.8 µM (top of the series) unless noted. In outline:
as §3

The test system of the next assay is NIH3T3. The assay is described as above. Particulars: MCC and control cell lines, CellTiter-Glo viability, 72 h; at 44.8 µM (top of the series) unless noted. A digest of the protocol: as §3
The target in assay [8] is Cytochrome P450 2D6 (Homo sapiens) (UniProt P10635). Description: Cytochrome P450 family 2 subfamily D member 6 (CYP2D6) small molecule antagonists: luciferase biochemical (cell-free) qHTS assay (AID 1645840; active = well fitted curve in the direction sought with a large enough effect in the repeat runs; an effect the other way counts as inactive or inconclusive; also: nearly all actives have a fitted effect of over 55% in size; also: potency is read from the fitted curve at half-maximal effect). A digest of the protocol:
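P450-Glo luminescent screen: recombinant CYP2D6 enzyme–proluciferin substrate mix preincubated with compound 10 min at room temperature, then NADPH regeneration added for 1 h at room temperature. Detection reagent added for 20 min; luciferin light read as relative luminescence units.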

The target in assay [9] is Cytochrome P450 2C9 (Homo sapiens) (UniProt P11712). Description: Cytochrome P450 family 2 subfamily C member 9 (CYP2C9) small molecule antagonists: luciferase biochemical (cell-free) qHTS assay (AID 1645842; active = well fitted curve in the direction sought with a large enough effect in the repeat runs; an effect the other way counts as inactive or inconclusive; also: nearly all actives have a fitted effect of over 55% in size; also: potency is read from the fitted curve at half-maximal effect). A digest of the protocol:
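Luminescence, after 20 min with luciferin detection reagent, reflected CYP2C9 turnover during a 1 h NADPH-driven reaction at 37C. Enzyme-substrate mix contained 0.4% bovine serum albumin and was preincubated with compound 10 min at room temperature.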

Sequence of Cytochrome P450 2C9 (Homo sapiens) (P11712 whole entry, looked up): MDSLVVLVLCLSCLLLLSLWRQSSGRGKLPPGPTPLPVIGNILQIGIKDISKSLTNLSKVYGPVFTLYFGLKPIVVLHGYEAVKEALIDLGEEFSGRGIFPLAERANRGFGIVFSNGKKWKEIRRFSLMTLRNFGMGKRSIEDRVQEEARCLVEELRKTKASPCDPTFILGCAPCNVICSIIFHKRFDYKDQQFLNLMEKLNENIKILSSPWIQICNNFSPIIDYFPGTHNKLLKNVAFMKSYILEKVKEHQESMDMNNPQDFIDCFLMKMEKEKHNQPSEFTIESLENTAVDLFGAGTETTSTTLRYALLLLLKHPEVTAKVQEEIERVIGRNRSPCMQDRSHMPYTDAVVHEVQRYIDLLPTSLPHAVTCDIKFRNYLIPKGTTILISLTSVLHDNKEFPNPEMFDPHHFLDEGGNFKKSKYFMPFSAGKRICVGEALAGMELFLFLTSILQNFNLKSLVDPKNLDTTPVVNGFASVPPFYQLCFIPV
Sequence of Cytochrome P450 2D6 (Homo sapiens) (P10635 whole entry, looked up): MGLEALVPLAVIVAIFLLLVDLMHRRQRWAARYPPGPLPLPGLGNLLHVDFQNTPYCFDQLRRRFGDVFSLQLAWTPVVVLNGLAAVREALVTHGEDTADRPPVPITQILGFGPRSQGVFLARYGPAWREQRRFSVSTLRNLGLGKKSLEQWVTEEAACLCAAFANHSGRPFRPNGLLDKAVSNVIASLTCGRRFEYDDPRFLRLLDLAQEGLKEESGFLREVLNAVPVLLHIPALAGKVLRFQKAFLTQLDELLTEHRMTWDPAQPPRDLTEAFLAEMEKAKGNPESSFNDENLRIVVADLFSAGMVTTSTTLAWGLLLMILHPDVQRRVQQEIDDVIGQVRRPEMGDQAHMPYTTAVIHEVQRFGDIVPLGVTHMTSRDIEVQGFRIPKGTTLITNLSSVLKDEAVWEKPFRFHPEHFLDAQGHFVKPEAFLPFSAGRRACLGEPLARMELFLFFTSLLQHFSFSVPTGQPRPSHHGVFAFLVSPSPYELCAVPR

On to `Cc1ccccc1C1=CCN(C)CC1`, for which the Potency result (in assay [1]; in assay [2]; in assay [3]; in assay [4]; in the assay with HeLa) was “inactive” throughout. Besides, the max response is -19.5% in the assay with HEK293 and 6.53% in the assay on KB-3-1.

Take `CO[C@H]1C[C@H](O[C@H]2CC[C@]3(CO)[C@H]4CC[C@]5(C)[C@@H](C6=CC(=O)OC6)CC[C@]5(O)[C@@H]4CC[C@]3(O)C2)O[C@H](C)[C@H]1O`: the Potency is 0.0224 µM (active) in assay [1]; 0.0502 µM (active) in assay [3]; 0.0709 µM (active) in the assay with CRL-7250 [5]; 0.224 µM (active) in the assay on KB-3-1; 0.158 µM (active) with SKOV3. In addition, the Potency result in [2] is “inactive”.

Regarding `O=C(NCCN1CCC2(CC1)C(=O)NCN2c1cccc(F)c1)c1ccc(F)c(F)c1`, the Potency in assay [1] was 16.4 µM (active); in [3] it was 23 µM (active). Also, the Potency result (in [2]; in the assay on CRL-7250 [6]; with HeLa; in the assay with SKOV3) was “inactive” in each case. For the same compound, the call with CRL-7250 [5] was inactive.

For the compound `CCC1CC2CN3CCc4c([nH]c5ccccc45)C(C(=O)OC)(C2)C13` (stereo not drawn), the Potency entry (in assay [7]; in assay [1]; in assay [2]; in assay [3]; in assay [4]; in the assay on HeLa) was “inactive” each time. Also, the max response in the assay on CRL-7250 [5] is 3.09%. For the same compound, the compound was called inactive in the assay on KB-3-1.

For `C=C(CO)[C@@]12O[C@@H]1[C@@]1(C)C(=CC2=O)CC[C@@H](O)[C@@H]1C`, the Potency in assay [1] is 13 µM (active); in assay [3], 12.9 µM (active); in assay [4], 12.9 µM (active); in the assay on HEK293 it was 23.1 µM (active). Besides, in assay [2], the Potency result is “inactive”. The result in the assay with HACAT was inactive.

As to `C[C@]12CC[C@H](OC3OC(CO)C(O)C(O)C3OC3OC(CO)C(O)C(O)C3O)C[C@@H]1CC[C@@H]1C2CC[C@]2(C)[C@@H](C3=CC(=O)OC3)CC[C@]12O` (stereo partly drawn), the Potency entry (in [2]; in the assay with HeLa; with SKOV3) was “inactive” in each case. Further, in assay [3], the Potency was 4.3 µM (active). Also, the max response in the assay with KB-3-1 is 6.08%. Also, the outcome in the assay on NIH3T3 was “inactive [at 17.4 µM]”.

For `NNC(=O)c1nn(Cc2ccc(Cl)cc2Cl)c2ccccc12`, the max response with KB-3-1 was -14.6%. The Potency entry in the assay with HeLa is “inactive”.

In the case of `N#Cc1ccccc1-c1cc(-c2ccccn2)cn(-c2ccccc2)c1=O`, the Potency result (in assay [8]; in [3]; in assay [4]; with HeLa; with SKOV3) was “inactive” in each case. In addition, the Potency in [9] is 13.5 µM (active).

Take `CC1=CC2/C=C(\C)CCC(O)C(O)/C=C/C(=O)C23C(=O)NC(CC(C)C)C3C1C` (stereo not drawn): the Potency result in assay [2] is “inactive”. Besides, the values for the Potency (in assay [3]; in assay [4]; in the assay with HEK293) were 2.24 µM (active), 2 µM (active) and 2.82 µM (active), respectively.

Turning to `C[C@H]1CN(Cc2ccc(CC(=O)N3CCC(Nc4cccc(F)c4)CC3)cc2)CCN1`, the Potency entry (in [2]; in assay [9]; in the assay with HeLa; with SKOV3) was “inactive” throughout. Further, the Potency is 12 µM (active) in assay [8] and 18.4 µM (active) in the assay with HEK293. Also, the max response in the assay on KB-3-1 was -18.3%.

As for `C/C=C(/C)C(=O)O[C@H]1[C@@H]2[C@H](C)C(=O)O[C@@H]2C[C@@H](C)[C@@H]2C=CC(=O)[C@]21C`, in [2], the Potency result is “inactive”. Further, the figures for the Potency in assay [3] and in assay [4] were 12.7 µM (active) and 10.1 µM (active), respectively. The max response in the assay with HEK293 is -117%.
